Screening data from PubChem BioAssay.
The sample as a whole holds a higher share of hits than the screen did.
TTR transcr act: increases transthyretin transcription; SH-SY5Y TTR promoter Gaussia luciferase, luminescence; 100% = recombinant luciferase protein wells; AID 1117267; activation, % at 16.7 µM; 92,000 compounds, 1.3% hits;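 active = activation above the mean of all tested compounds plus 3 SD, cut at about 9.5% in these data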;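 also: cells exposed to compounds for one day before reading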
TTR inh HuH7: decreases TTR transcription in HuH7 cells in activator counter-screen | shares compounds with TTR transcr act | HuH7 TTR promoter-Gaussia luciferase reporter, luminescence | inhibition, % at 16.7 µM | 1,100 compounds, 4% hits | AID 1117279;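 active = average inhibition above the solvent-only control wells' mean plus 3 SD, cut at about 15% in these data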;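 also: inhibitors lower well luminescence so higher value means more inhibition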
TTR act confirm: confirmation of human transthyretin transcription activators; shares compounds with TTR transcr act; SHSY5Y TTR promoter Gaussia luciferase, luminescence; 100% = purified Lucia enzyme wells, no cells; activation, % at 16.7 µM; 1,100 tested, under 10 active; AID 1117280;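 active = mean activation above a set limit taken from the earlier primary screen, cut at about 11% in these data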
A number is an active result; i = inactive.

SMILES | TTR transcr act | others
COC(=O)C1=C(c2ccc(-c3ccccc3)c(F)c2)C[C@@H]2CC[C@H]1N2C(=O)NC1CCCCC1 | i
CS(=O)(=O)c1ccc(C2=C(CNC(=O)c3cccnc3)[C@H]3CC[C@@H](C2)N3Cc2ccco2)cc1 | i
CN(C)C(=O)Oc1ccc(Br)c2ccccc12 | i
O=P(Oc1ccccc1)(N1CCOCC1)N1CCOCC1 | i
O=CC(Cl)P(=O)(N1CCOCC1)N1CCOCC1 (stereo not given) | i
O=P(/C(=N/O)N1CCOCC1)(N1CCOCC1)N1CCOCC1 | 12 | TTR inh HuH7=i;TTR act confirm=i
O=C(O)C(O)(c1ccc(Cl)cc1)C1(O)CCCC1 (stereo not given) | i
COc1cccc(C(=O)C2CCCN(Cc3cnn(C(C)C)c3)C2)c1 (stereo not given) | 11 | TTR inh HuH7=i;TTR act confirm=i
COc1cccc(C(=O)C2CCCN(Cc3cccc(C)n3)C2)c1 (stereo not given) | i
COc1cccc(C(=O)C2CCCN(Cc3ccc(F)cc3)C2)c1 (stereo not given) | i
CCC(NC(=O)OCc1ccccc1)P(=O)(Oc1ccccc1)Oc1ccccc1 (stereo not given) | i
COC(=O)[C@@]1(Sc2ccc(C)cc2)CC(=O)N(P(=O)(OC)OC)[C@@H]1c1ccccc1 | i
